Source: PubChem BioAssay AID1727 (National Center for Advancing Translational Sciences (NCATS), 2009)
Calls of active or inactive are those of the source. Where a call stands in place of a potency, no number is given. Calls follow the shape of the dose curve; as a rule, active = well fitted curve in the direction sought with a large enough effect; inactive = no such curve, though single readings can be large or run the other way.

target: Epidermal growth factor receptor (Homo sapiens) (UniProt P00533); assay: Assay for Inhibitors of the ERK Signaling Pathway using a Homogeneous Screening Assay: EGFR L858R Kinase Inhibition; conditions: EGFR L858R kinase biochemical inhibition assay; series mostly up to 21.9 µM
Description: qHTS Assay for Inhibitors of the ERK Signaling Pathway using a Homogeneous Screening Assay
NIH Chemical Genomics Center [NCGC]
NIH Molecular Libraries Screening Centers Network [MLSCN]
Assay Submitter (PI): Dr. Wei Zheng, NCGC/NIH
The Ras/extracellular-signal-regulated kinase (ERK) mitogen activated protein (MAP) kinase signaling pathway (ERK1/2 cascade) plays is a key role in transmitting signals from the cell surface to the nucleus (Nishida and Gotoh 1993; Chang and Karin, 2001). The cascade is initiated by the small G-protein Ras, which recruits Raf […], where activation occurs. Alternatively, this pathway can be activated by elevating intracellular cAMP.
Activation of the ERK pathway is essential in increased cell division and cell survival. Sustained and constitutive activation of the ERK pathway, however, has been linked to uncontrolled cell proliferation, increased cell survival, and tumor progression. Thus, the ERK has been as an attractive target for cancer chemotherapy in the past few years (Sebolt-Leopold and Herrera, 2004). Given its physiological and pathological importance, assessment of ERK phosphorylation has been broadly performed in both basic research and drug discovery. Most assays for the measurement of ERK phosphorylation use the antibody-based detection methods, such as western blot and ELISA. These assays require multiple reagent additions with cell wash steps and are not suitable for high-throughput screening.
The current cell-based ERK phosphorylation assay was performed using AlphaScreen platform. AlphaScreen is a two bead-based proximity-dependent chemical energy transfer luminescent assay platform. The assay reagents (ERK SureFire(TM) kit) were supplied from TGR BioSciences (Australia). In the presence of specific antibodies, phosphorylated ERK will bring "donor" and "acceptor" beads to a proximity range (<200 nm), and subsequently lead a chemical luminescent reaction upon exciting donor beads with 680 nm laser. To validate pathway hits from the cell-based assay, enzyme assays consisting of EGFR tyrosine kinase, Raf and MEK were used as a means of deciphering the enzymes of target for the prioritized group of compounds derived from the HEK-293 cell based assay. The compounds were tested against significant members of the ERK signaling pathway EGFR and EGFR mutants (EGFR L858R, EGFR T790M, and EGFR L858R T790M). In order to establish the specificity of the prioritized compounds for EGFR and EGFR mutants, the compounds were also assayed against other important ERK signaling pathway enzymes, c-RAF and MEK-1.
NCGC Assay Protocol Summary:
The HTRF kinase assay (components supplied as kit by Cisbio) was chosen for the EGFR and EGFR mutant enzyme assays that applied the time resolved fluorescence resonance energy transfer (TR-FRET) principle. A peptide substrate is labeled with a biotin that can bind to XL665 labeled streptavidin and the anti-phosphoresidue antibody is labeled with Eu+. Upon phosphorylation of the substrate, the antibody binds to phosphorylated substrate that enables TR-FRET detection in homogenous assay format.
An HTRF Kinease TK assay kit (Cisbio, Bedford, MA) was used to develop the EGFR and EGFR mutant assays (Harbert et al., 2008. Harbert C, Marshall J, Soh S, Steger K. Development of a HTRF Kinase Assay for Determination of Syk Activity. Current Chemical Genomics. 1: 20-26. 2008). EGFR and EGFR mutants were obtained from Invitrogen. The assay buffer was composed of 50 mM HEPES (pH 7.0), 5 mM MgCl2, 5mM DTT, 0.1 % NaN3, 0.1 % BSA and 0.1 mM orthovanadate.
The HTRF assays were preformed according to the HTRF Kinease TK kit. Optimization for each enzyme was preformed in 384 well format (data not included). All reagents were dispensed into 1536 well plates.
(1) Enzyme, […] EGFR at 3 nM final
(2) Compound, 22 nl, Library Compounds in 0.128 to 10 mM titration series or control
(3) Reagent, 1.5 ul 10 uM ATP and 0.25 uM substrate final
(4) Incubation for 30 min, Ambient conditions
[…]

Sequence of Epidermal growth factor receptor (Homo sapiens) (P00533 whole entry L858R, looked up): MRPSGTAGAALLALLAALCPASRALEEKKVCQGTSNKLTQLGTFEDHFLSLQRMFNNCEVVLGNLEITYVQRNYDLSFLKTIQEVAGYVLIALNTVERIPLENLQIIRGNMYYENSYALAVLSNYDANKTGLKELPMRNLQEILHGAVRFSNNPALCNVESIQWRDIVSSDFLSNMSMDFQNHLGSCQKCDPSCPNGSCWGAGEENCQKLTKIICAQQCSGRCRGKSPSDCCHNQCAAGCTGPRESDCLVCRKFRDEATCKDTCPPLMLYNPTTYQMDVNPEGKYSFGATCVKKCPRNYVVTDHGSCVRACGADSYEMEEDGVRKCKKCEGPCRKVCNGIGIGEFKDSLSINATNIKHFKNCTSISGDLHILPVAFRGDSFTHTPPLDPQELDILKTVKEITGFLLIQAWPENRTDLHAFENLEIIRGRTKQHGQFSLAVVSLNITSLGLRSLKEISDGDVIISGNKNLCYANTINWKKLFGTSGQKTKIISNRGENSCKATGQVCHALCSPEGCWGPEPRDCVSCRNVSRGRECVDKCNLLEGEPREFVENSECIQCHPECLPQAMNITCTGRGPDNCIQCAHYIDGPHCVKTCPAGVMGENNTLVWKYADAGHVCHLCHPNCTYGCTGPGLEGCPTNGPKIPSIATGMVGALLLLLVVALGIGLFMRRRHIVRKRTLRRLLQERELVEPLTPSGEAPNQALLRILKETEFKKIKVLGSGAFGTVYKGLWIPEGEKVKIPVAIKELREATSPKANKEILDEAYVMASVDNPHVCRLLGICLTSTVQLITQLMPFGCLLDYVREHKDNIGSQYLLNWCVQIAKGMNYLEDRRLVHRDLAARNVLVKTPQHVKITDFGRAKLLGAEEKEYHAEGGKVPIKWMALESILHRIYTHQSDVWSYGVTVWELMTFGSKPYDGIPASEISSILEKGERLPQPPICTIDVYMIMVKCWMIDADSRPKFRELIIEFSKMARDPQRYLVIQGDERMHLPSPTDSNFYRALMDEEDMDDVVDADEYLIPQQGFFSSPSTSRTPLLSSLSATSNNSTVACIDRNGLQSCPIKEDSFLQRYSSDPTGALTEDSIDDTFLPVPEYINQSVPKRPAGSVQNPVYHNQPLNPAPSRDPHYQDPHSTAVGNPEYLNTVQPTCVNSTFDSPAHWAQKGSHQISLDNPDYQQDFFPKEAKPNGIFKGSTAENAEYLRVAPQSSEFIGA

Which Potency does the source give for `Cn1c(=O)[nH]c2nnc(-c3ccc(Cl)c(Cl)c3)nc2c1=O` here?
Its Potency is “inactive”.

`Cc1nc2ccccc2nc(=O)c1NNc1ccccc1` was tested. Which Potency did it give?
The Potency was 631 nM (active).

How did the Potency turn out when `CN(C)c1cccc2c1C(=O)c1ccccc1C2=O` was run?
The Potency was “inactive”.

With `N#C/C(=C(/N)Sc1ccc(N)cc1)c1ccccc1C(F)(F)F` as the compound, how does the Potency read?
The Potency was “inactive”.

With `O=C1c2ccccc2C(=O)c2c(NCCCN(CCO)CCO)cccc21` as the compound, how does the Potency read?
The Potency was “inactive”.

Which Potency does the source give for `CCN(CC)CCC(=O)Nc1cccc2c1C(=O)c1ccccc1C2=O` here?
Its Potency is “inactive”.

`Cc1ccc2nc(=O)c(NNc3ccccc3)cnc2c1` was tested. Which Potency did it give?
Its Potency is 631 nM (active).

`Fc1ccc(Nc2ncnc3sc4c(c23)CCC4)cc1F` was tested. Which Potency did it give?
The Potency was 44.7 nM (active).

`CS(=O)(=O)CCNCc1nc(-c2ccc3ncnc(Nc4ccc(OCc5cccc(F)c5)c(Cl)c4)c3c2)cs1` was tested. Which Potency did it give?
Its Potency is 50.1 nM (active).

For `Cc1ccc(NNc2c(C)nc3ccccc3nc2=O)cc1`, which Potency is on record?
Its Potency is 3160 nM (active).

`Cn1nc(-c2ccccn2)nc2c(=O)n(C)c(=O)nc1-2` was tested. Which Potency did it give?
The Potency was “inactive”.

For `O=C1c2ccccc2C(=O)c2c1cccc2N1CCCC1`, which Potency is on record?
The Potency was “inactive”.

For `O=C(Nc1nc(-c2ccccc2)cs1)c1ccc(N2CCOCC2)c([N+](=O)[O-])c1`, which Potency is on record?
The Potency was “inactive”.

With `COc1ccc(C(=O)c2ccc(Cl)c([N+](=O)[O-])c2)cc1` as the compound, how does the Potency read?
The Potency was “inactive”.

For `Cn1nc(-c2ccc(Cl)cc2)nc2c(=O)n(C)c(=O)nc1-2`, which Potency is on record?
Its Potency is “inactive”.

`CNc1cccc2c1C(=O)c1ccccc1C2=O` was tested. Which Potency did it give?
Its Potency is “inactive”.

`CCn1c(=O)c2[nH]c(-c3ccccc3)nc2n(CC)c1=O` was tested. Which Potency did it give?
The Potency was “inactive”.
